FLuc counter: firefly luciferase modulation, counter-screen for miR-21 project | P08659 | purified FLuc, Km substrates, luminescence inhibition | Potency, µM (highest dose often 57.5 µM), most hits filed as inhibitors | hit rate 6.9% among 360,000; note: nearly all actives have a fitted effect of over 55% in size
Target sequence (P08659 whole entry, looked up): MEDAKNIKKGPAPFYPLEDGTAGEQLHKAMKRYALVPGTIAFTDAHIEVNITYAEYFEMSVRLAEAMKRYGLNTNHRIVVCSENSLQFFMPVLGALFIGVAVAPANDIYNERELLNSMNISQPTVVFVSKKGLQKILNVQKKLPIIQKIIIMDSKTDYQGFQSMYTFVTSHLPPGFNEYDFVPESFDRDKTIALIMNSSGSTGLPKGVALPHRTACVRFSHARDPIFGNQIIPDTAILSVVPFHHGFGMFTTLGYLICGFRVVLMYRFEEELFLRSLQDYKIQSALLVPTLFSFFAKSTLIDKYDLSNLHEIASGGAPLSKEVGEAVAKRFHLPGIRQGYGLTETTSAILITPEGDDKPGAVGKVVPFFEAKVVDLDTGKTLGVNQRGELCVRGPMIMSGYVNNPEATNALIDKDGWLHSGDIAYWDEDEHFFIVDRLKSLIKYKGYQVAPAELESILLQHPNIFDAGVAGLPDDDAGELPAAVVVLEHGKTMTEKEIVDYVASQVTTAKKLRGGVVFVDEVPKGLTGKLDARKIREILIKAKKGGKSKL
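Purified P. pyralis luciferase, 10 nM final, with Km-level 10 uM D-luciferin and 10 uM ATP in 50 mM Tris acetate pH 7.5, 10 mM Mg acetate, 0.01% Tween-20, 0.05% BSA; 6-point qHTS titration about 60 µM downward; luminescence read.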
Rab9 promoter act: activators of Rab9 promoter | Huh7 Rab9 promoter-luciferase reporter, luminescence, 24 h | Potency, µM (titrated, usually from 9.22 µM), actives largely listed as activators | hit rate 2.8% among 320,000 | AID 485297; note: nearly all actives have a fitted effect of over 60% in size
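Rab9 promoter-driven luciferase in stably transfected Huh7 cells; 1500 cells/well rested 2 h, exposed to compound in DMSO for 24 h at 37 °C, 5% CO2. Luminescence read 10 min after adding luciferase reagent at ambient temperature.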
ELG1 genotoxic: induces genotoxicity in HEK293T cells with luciferase-tagged ELG1; HEK293T ELG1-luciferase reporter, luminescence, 16 h; Potency, µM (highest dose often 46 µM), hits mostly activators; hit rate 1.3% among 330,000; note: nearly all actives have a fitted effect of over 60% in size
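ELG1-luciferase HEK293T cells, 2,000/well; compound pinned in; 16 hr, 37 °C, 5% CO2; ONE-Glo, 30 min RT; luminescence on CCD imager.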
uPA surface inh: blocks generation of uPA at the cell surface; cell surface uPA generation assay, qHTS; Potency, µM (top dose mostly 38.3 µM), hits mostly inhibitors; hit rate 0.31% among 330,000; active = well fitted inhibition curve with a large enough effect; inconclusive = small, poorly fitted or top-dose-only effect; inactive = no such curve, though single readings can be large or run the other way; tested in mouse RAW 264.7 cells; note: nearly all actives have a fitted effect of over 55% in size
SMN2 splice enh: increases expression of the SMN2 splice variant; HEK293 SMN2-luciferase splicing reporter, luminescence, 30-36 h; Potency, µM (doses to about 46.1 µM), usual class: activators; hit rate 2.8% among 210,000; AID 1458; note: nearly all actives have a fitted effect of over 55% in size
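HEK293 cells carry an SMN2 […]–luciferase reporter in which exon 7 inclusion puts luciferase in frame. Cells were plated 10-12 h before compound addition, then incubated 30-36 h at 37C. ONE-Glo luminescence was read; sodium butyrate at 4.5 mM final served as control.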
NPC1 prom act: activators of NPC1 promoter | AID 485313 | Potency, µM (doses to about 9.22 µM), hits mostly activators | hit rate 2.4% among 320,000 | Huh7 NPC1 promoter luciferase reporter, 24 h; note: nearly all actives have a fitted effect of over 60% in size
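Cells: Huh7 expressing luciferase under the NPC1 promoter, 1500/well. Seeded 2 h, compound added, incubated 24 h at 37 °C. Luciferase reagent, 10 min ambient, then luminescence.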
A number is an active result; [ ] = remark or other dose. In the library only some 7.3% were active in any assay of this set; here they are far more common. Unless noted, calls come from the whole dose curve; as a rule, active = well fitted curve in the direction sought with a large enough effect; inconclusive = small, poorly fitted or top-dose-only effect, or another doubt; inactive = no such curve, though single readings can be large; an effect the other way counts as inactive or inconclusive.

Screening O=C(CSc1nnc(-c2cccs2)o1)c1cccs1 returned FLuc counter 9.53µM, Rab9 promoter act 2.82µM, ELG1 genotoxic inconclusive, uPA surface inh inactive, SMN2 splice enh inactive and NPC1 prom act 1.58µM.
For CCOc1cc(C(=S)N2CCCCC2)ccc1OCC(=O)NCc1ccccc1 the results were FLuc counter 17µM, Rab9 promoter act inactive, ELG1 genotoxic inactive, SMN2 splice enh inactive and NPC1 prom act inactive.
Screening O=C(Nc1cc2c(cc1Cl)OCCCO2)c1ccco1 returned FLuc counter 11µM, Rab9 promoter act 3.5µM, ELG1 genotoxic inconclusive, uPA surface inh inactive, SMN2 splice enh 14µM and NPC1 prom act 3.5µM.
COc1ccc(C(=O)CN2C(=O)N(c3cc(C)cc(C)c3)S(=O)(=O)c3ccccc32)cc1 was read as FLuc counter inactive.
For COc1ccc(-n2ncc3c(NCc4ccccn4)ncnc32)cc1 the results were FLuc counter 15µM, Rab9 promoter act inconclusive, ELG1 genotoxic inconclusive, uPA surface inh inactive, SMN2 splice enh inconclusive and NPC1 prom act inconclusive.
CC(=O)Oc1cccc(/C=C2\C=C(c3ccc(C)cc3)OC2=O)c1 was read as FLuc counter 2.7µM, Rab9 promoter act inactive, ELG1 genotoxic inactive, uPA surface inh inactive, SMN2 splice enh inactive and NPC1 prom act inactive.
For Cc1ccc2cc3cc(C(=O)NC4CC4)oc3nc2c1 the results were FLuc counter 11µM, Rab9 promoter act 2.5µM, ELG1 genotoxic inconclusive, uPA surface inh inactive and NPC1 prom act 4µM.
`COc1ccc(-c2cc(C(=O)Oc3ccc(C)cc3)c3cc(C)ccc3n2)cc1` gave FLuc counter inactive and SMN2 splice enh inactive.
For CN(C)S(=O)(=O)c1ccc(C(=O)Nc2cc3c(cc2C(=O)O)OCCCO3)cc1 the results were FLuc counter 15µM, Rab9 promoter act inactive, ELG1 genotoxic inactive, uPA surface inh inactive and NPC1 prom act inactive.
`COc1ccc(CC(=O)NCc2nc3cccnc3n2Cc2ccc(F)cc2)cc1OC` gave FLuc counter inactive.
Screening CCN(CC)C(=O)CSc1nc2ccc(NC(=O)CSc3nnc(N)s3)cc2s1 returned FLuc counter inconclusive, Rab9 promoter act inactive, ELG1 genotoxic inactive, uPA surface inh inactive, SMN2 splice enh inactive and NPC1 prom act inactive.
`Cc1c(C(=O)NCc2cccs2)oc2ccc(Br)cc12` gave FLuc counter 19µM, Rab9 promoter act inactive, ELG1 genotoxic 18µM, uPA surface inh inactive, SMN2 splice enh inactive and NPC1 prom act inactive.
Screening CCOC(=O)Cn1cncc1-c1ccc([N+](=O)[O-])cc1 returned FLuc counter 23.9µM, Rab9 promoter act inconclusive, ELG1 genotoxic inactive, uPA surface inh inactive, SMN2 splice enh inconclusive and NPC1 prom act inactive.
Screening O=C(CC(=O)c1ccccc1)c1ccccc1 returned uPA surface inh inactive and SMN2 splice enh 13µM.
For O=C(COCc1cc(-c2cccs2)on1)N1CCN(c2ccc(F)cc2)CC1 the results were FLuc counter inactive.
For Cc1ccc(N2C(=O)c3ccccc3C2C(=O)c2ccc(O)cc2O)cc1 (centres undefined) the results were FLuc counter inactive, Rab9 promoter act inactive, ELG1 genotoxic inactive, uPA surface inh inactive, SMN2 splice enh inconclusive and NPC1 prom act inactive.
N#CCC(=O)N/N=C\c1cc(Br)ccc1OC/C=C/c1ccccc1 was read as FLuc counter inactive, Rab9 promoter act inconclusive, ELG1 genotoxic inconclusive, uPA surface inh inactive and NPC1 prom act inconclusive.
`CCCn1c(CCCNC(=O)c2ccccc2OC)nc2ccccc21` gave FLuc counter inactive and SMN2 splice enh inactive.
`O=C1c2ccccc2C(=O)N1c1cccc(-c2nc3ccccc3o2)c1` gave FLuc counter inactive, Rab9 promoter act inactive, ELG1 genotoxic inactive, uPA surface inh inactive, SMN2 splice enh inactive and NPC1 prom act inactive.
Screening C#CCSc1nnc(-c2ccc(OC)cc2)o1 returned FLuc counter 7.6µM, Rab9 promoter act 2.8µM, ELG1 genotoxic 10µM, uPA surface inh inactive, SMN2 splice enh inconclusive and NPC1 prom act 2.8µM.
`Cc1ccc(NC(=O)C2CCCN(S(=O)(=O)c3ccc4[nH]c(=O)ccc4c3)C2)cc1Cl` (centres undefined) gave FLuc counter inactive.
For N/C(=N\OC(=O)c1cccs1)c1cccc(Br)c1 the results were FLuc counter 1.1µM, Rab9 promoter act inactive, ELG1 genotoxic inconclusive, uPA surface inh inactive, SMN2 splice enh inactive and NPC1 prom act inactive.
Screening Cc1cc(Cl)ccc1Nc1ncccc1C(N)=O returned FLuc counter 15.1µM, Rab9 promoter act inconclusive, ELG1 genotoxic inconclusive, uPA surface inh inactive, SMN2 splice enh 8.91µM and NPC1 prom act inactive.
Screening O=C1/C(=C/c2ccccc2)CCC1C1CCCC1 (centres undefined) returned FLuc counter 1.2µM, Rab9 promoter act inactive, ELG1 genotoxic inconclusive, uPA surface inh inactive, SMN2 splice enh inactive and NPC1 prom act inactive.
CC(/C=C/c1ccccc1F)=N\NC(=O)c1ccccc1 was read as FLuc counter 17µM, Rab9 promoter act 3.2µM, ELG1 genotoxic inconclusive, SMN2 splice enh 16µM and NPC1 prom act inconclusive.
For CCCCN1Cc2c(nc3cc(-c4ccco4)[nH]n3c2=O)C1=O the results were FLuc counter 17µM, Rab9 promoter act inactive, ELG1 genotoxic inactive, uPA surface inh inactive and NPC1 prom act inactive.
`CCn1c(SCC(=O)Nc2ccc(C(C)=O)cc2)nc2c([nH]c3ccccc32)c1=O` gave FLuc counter inactive, Rab9 promoter act inactive, ELG1 genotoxic 16µM, uPA surface inh inactive and NPC1 prom act inactive.
Cc1ccc(NC(=O)CN(C)C(=O)COc2ccccc2-c2ccccc2)cc1 was read as ELG1 genotoxic inactive and uPA surface inh inactive.
Screening COc1cc(OC)cc(-c2cc3nc(C)c(CCC(=O)NC(C)CCc4ccco4)c(C)n3n2)c1 (centres undefined) returned FLuc counter inactive, Rab9 promoter act inactive, ELG1 genotoxic inactive, uPA surface inh inactive, SMN2 splice enh inactive and NPC1 prom act inactive.
`COc1ccc(Cl)cc1NC(=O)c1cc(S(=O)(=O)N2CCC(C)CC2)cn1C` gave FLuc counter inactive.
Screening COc1ccc(S(=O)(=O)Nc2ccccc2OC)cc1NC(=O)c1cc2ccccc2oc1=O returned FLuc counter 12µM, Rab9 promoter act 4µM, ELG1 genotoxic inconclusive, uPA surface inh inactive and NPC1 prom act 4µM.
For Nc1cc([N+](=O)[O-])cc2oc(-c3ccccc3)cc12 the results were FLuc counter 19µM, Rab9 promoter act inconclusive, ELG1 genotoxic inconclusive, uPA surface inh inactive and NPC1 prom act inconclusive.
Screening Cc1ccc(Sc2ccc(N3CCCC(C(=O)Nc4ccc(Br)cc4)C3)nn2)cc1 (centres undefined) returned FLuc counter inconclusive and SMN2 splice enh inactive.
`COc1cccc(CNC(=O)N2CCc3c(sc4c3CCCC4)C2c2ccc(F)cc2)c1` (centres undefined) gave FLuc counter inactive.
Screening CCN1CCN(c2ncnc3c2cnn3-c2ccc(Cl)cc2)CC1 returned FLuc counter 6µM, Rab9 promoter act 1.8µM, ELG1 genotoxic inconclusive, uPA surface inh inactive and NPC1 prom act 1.6µM.
For Cc1nc(N2CCOCC2)c2c(C(=O)N3CCN(c4ccccc4F)CC3)c(C)oc2n1 the results were FLuc counter inactive.
